# Assay results from PubChem BioAssay (Tox21).
# A number with no mark means an inactive call. The source made the active and inactive calls. Calls come from the whole dose curve; as a rule, active = well fitted activation curve with a large enough effect in the repeat runs; inconclusive = weak or mixed curves; inactive = flat fitted curve, though single readings scatter.
# Test: A CellTox Green Cytotoxicity Assay to monitor cytotoxicity in HEK293 cells - 0 hour (AID 1224869); note: nearly all actives have a fitted effect of over 50% in size
# Conditions: CellTox Green fluorescence; series mostly up to 76.8 µM; cytotoxicity: at the top concentration
# Excerpt: National Center for Advancing Translational Sciences [NCATS]
# NIH Chemical Genomics Center [NCGC]
# U.S. Environmental Protection Agency [EPA]
# National Institutes of Environmental Health Sciences [NIEHS]
# National Toxicology Program [NTP]
# Cell-based models are critical for drug discovery. Determining the natural cytotoxic effects resulting from test compounds is an essential research activity. A CellTox Green Cytotoxicity Assay to monitor cytotoxicity in real time of continues cell culture during 40 hours of the compound treatment was used to screen Tox21 10K library compounds in Hek293 cells. CellTox Green Cytotoxicity Assay is a nonlytic, homogeneous, biofluorescent method to measure cytotoxicity in cell culture after experimental manipulation. The assay system uses a proprietary asymmetric cyanine dye that is excluded from viable cells but preferentially stains the dead cell's DNA. […] Viable cells produce no appreciable increases in fluorescence. Therefore, the fluorescence signal produced by the binding interaction with dead cell DNA is proportional to cytotoxicity.
# The mixture of Hek293 cell suspension and reagents were dispensed at 600cells/6 ul/well in 1536-well tissue culture treated black solid bottom plates using a Multidrop dispenser. After the assay plates were incubated at a 37 C/5% CO2 incubator for 5 hours, 23 nL of compounds dissolved in DMSO, positive and negative controls was transferred to the assay plate by a pintool work station. The plates were incubated at 37 C for 40 hours. The fluorescence intensity were measured at 0h, 8h, 16h, 24h, 32h and 40h time points using ViewLux plate reader during compound treatment.
# % is set by controls: 0 for no effect and ±100 for the full control effect; potency is the fitted concentration of half-maximal effect.
Compound,cytotoxicity,Potency
CC(N)CN (stereo not given),-7.96%,
CCCCCCCCCOC(C)=O,-2.4%,
O=S(=O)(c1ccccc1)c1ccc(Cl)cc1,-5.87%,
CN1CCN(c2c(F)cc3c(=O)c(C(=O)O)cn4c3c2OCN4C)CC1,-13.4% [at 15.8 µM],
CC(=N\O)/C(C)=N/O,-10.8%,
CCCCCCCC/C=C\CCCCCCCC(=O)OC(CO)CO,-2.7%,
Cc1ccnc2ccccc12,0.0934%,
CN(C)CCOC1=Cc2ccccc2Sc2ccc(Cl)cc21,0.313% [at 35.3 µM],
NC(=O)Cn1c(=O)cc(CCN2CCN(c3nccc4sccc34)CC2)c2ccc(F)cc21,0.829%,
CC1CN(c2cc3c(cc2F)c(=O)c(C(=O)O)cn3-c2ccc(F)cc2F)CCN1 (stereo not given),-3.88% [at 6.97 µM],
CCOC(=O)OCC,2.78%,
CCOC(=O)c1ccccc1OC,-1.09%,
CCCCC(CC)CNCC(CC)CCCC (stereo not given),1.45%,
COC(=O)[C@@H]1CC2=CC(=O)CC[C@]2(C)[C@@]23O[C@@H]2C[C@@]2(C)[C@@H](CC[C@@]24CCC(=O)O4)[C@H]13,3.95% [at 35.3 µM],
CCCCN(CCCC)C(=S)SSC(=S)N(CCCC)CCCC,7.46%,
CC(=O)Nc1ccc(N)cc1,2.48%,
Brc1cc(-c2ccc(Br)c(Br)c2Br)cc(Br)c1Br,2.96% [at 35.3 µM],
COCCOC(=O)C1=C(C)NC(C)=C(C(=O)OC/C=C/c2ccccc2)C1c1cccc([N+](=O)[O-])c1 (stereo not given),0.864% [at 35.3 µM],
Cc1oncc1C(=O)Nc1ccc(C(F)(F)F)cc1,,inactive
O=C(Nc1ccccc1)Nc1ccccc1,2.59%,

Compound,cytotoxicity,Potency
Cc1nccn1-c1ccc(Sc2cccc(C3(C(N)=O)CCOCC3)c2)cc1,1.41%,
Cc1occc1C(=O)Nc1ccc(C(=O)N2CCC(F)(F)/C(=C\C(=O)N3CCC(N4CCCCC4)CC3)c3ccccc32)cc1,-9.83% [at 35.3 µM],
CCCOc1ccc(S(=O)(=O)N2CCN(CC)CC2)cc1-c1nc2c(CC)n(Cc3ccccn3)nc2c(=O)[nH]1,-6.29%,
CCOC(=O)C(C)Oc1ccc(Oc2nc3ccc(Cl)cc3o2)cc1 (stereo not given),0.0727%,
CN1CCCN=C1/C=C/c1cccs1,-0.924% [at 35.3 µM],
O=C(O)c1snc(Cl)c1Cl,0.249%,
Cc1oc(C)c(C(=O)Nc2ccccc2)c1C,2.41%,
CCOC(=N)CC(=O)OCC,-0.106%,
O=C(O)c1ccc(CO)o1,-1.33%,
CSc1ccc(Oc2ccc(S(N)(=O)=O)cc2CN(C)C)cc1C,-4.98%,
CCCOC(=O)c1ccc(C(=O)OCCC)nc1,-7.05%,
COc1ccc(CCC(=O)c2c(O)cc(O[C@@H]3O[C@H](CO)[C@@H](O)[C@H](O)[C@H]3O[C@@H]3O[C@@H](C)[C@H](O)[C@@H](O)[C@H]3O)cc2O)cc1O,-5.27%,
O=C(OCCOCCO)c1ccccc1Nc1cccc(C(F)(F)F)c1,-1.99% [at 35.3 µM],
COCCOC,0.533%,
O=C(CCCCCCCCC#CI)Oc1ccccc1,2.02% [at 35.3 µM],
CCCCCCCCCCOS(=O)(=O)O,7.88%,
COCc1c(C(C)C)nc(C(C)C)c(/C=C/[C@@H](O)C[C@@H](O)CC(=O)O)c1-c1ccc(F)cc1,,inactive
CCCCCCCCCCCCCCC[C@H](O)[C@@H](N)CO,,19 µM (active)
Cc1nc2ccccc2s1,11.4%,
CCNC(=O)N1CCN(CCCC(c2ccc(F)cc2)c2ccc(F)cc2)CC1,0.847% [at 35.3 µM],
